From PubChem BioAssay (EPA / NIEHS) come the findings set out here.

Usually AC50 stands for the concentration giving half of the maximal activity seen.

Common to all, as to conditions: mRNA level, 48 h; actives raise or lower the signal
Read-out in assay [1]: Cytochrome P450 (CYP2B6), CYP2B6 (gene 1555)
The assay can be described thus: LTEA_HepaRG_CYP2B6: Life Technologies and Expression Analysis (LTEA) Assay for Cytochrome P450 (CYP2B6) using HepaRG (AID 2283481). Summed up: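 Using 48 h treatment of HepaRG cells in serum-free induction medium, concentrations spanned half-log steps from 100 uM in 0.5% DMSO vehicle. CYP2B6 mRNA induction or loss is scored by qRT-PCR against DMSO.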

Read-out in assay [2]: Cytochrome P450 2C19 (Homo sapiens) (UniProt P33261)
The assay can be described thus: LTEA_HepaRG_CYP2C19: Life Technologies and Expression Analysis (LTEA) Assay for CYP2C19 using HepaRG (AID 2283482). Summed up: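 Human HepaRG liver cells received test chemicals for 48 h (highest 100 uM, half-log dilutions in 0.5% DMSO). CYP2C19 mRNA induction or loss is read by multiplexed qRT-PCR and fitted in both directions versus vehicle.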

Read-out in assay [3]: CYP2C8 (gene 1558)
The assay can be described thus: LTEA_HepaRG_CYP2C8: Life Technologies and Expression Analysis (LTEA) Assay for CYP2C8 using HepaRG (AID 2283483). Put shortly:
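CYP2C8 expression measured by TaqMan qRT-PCR and normalized to three housekeeping genes. HepaRG cultures were treated for 48 h with an eight-point half-log series topping at 100 uM, vehicle 0.5% DMSO, duplicates; fitted both directions against DMSO.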

Read-out in assay [4]: CYP2C9 (gene 1559)
The assay can be described thus: LTEA_HepaRG_CYP2C9: Life Technologies and Expression Analysis (LTEA) Assay for CYP2C9 using HepaRG (AID 2283484). Summed up:
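CYP2C9 transcript level, quantified by TaqMan qRT-PCR against three housekeeping genes, was fitted bidirectionally relative to 0.5% DMSO. HepaRG cultures were treated 48 h, in duplicate, at eight half-log concentrations topping at 100 uM.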

Read-out in assay [5]: CYP2E1 (gene 1571)
The assay can be described thus: LTEA_HepaRG_CYP2E1: Life Technologies and Expression Analysis (LTEA) Assay for CYP2E1 using HepaRG (AID 2283485). Summed up:
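Assay uses 48 h exposure of HepaRG hepatic cells, eight concentrations to 100 uM. Expression of CYP2E1 is quantified by TaqMan qRT-PCR with ACTB, GAPDH and POLR2A normalization; curves fitted in both directions relative to vehicle.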

Read-out in assay [6]: CYP4A11 (gene 1579)
Briefly: LTEA_HepaRG_CYP4A11: Life Technologies and Expression Analysis (LTEA) Assay for CYP4A11 using HepaRG (AID 2283486). Put shortly:
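Readout is CYP4A11 mRNA induction or suppression (qRT-PCR, ACTB/GAPDH/POLR2A normalization) in human HepaRG cells after 48 h chemical treatment, concentrations to 100 uM in 0.5% DMSO, fitted bidirectionally against vehicle.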

Read-out in assay [7]: Cytochrome P450 3A4 (Homo sapiens) (UniProt P08684)
The assay can be described thus: LTEA_HepaRG_CYP3A4: Life Technologies and Expression Analysis (LTEA) Assay for CYP3A4 using HepaRG (AID 2283487). Summed up: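 Differentiated HepaRG cells in serum-free induction medium exposed in duplicate for 48 h to 8 half-log concentrations up to 100 uM in 0.5% DMSO. CYP3A4 mRNA measured by qRT-PCR normalized to ACTB, GAPDH and POLR2A; bidirectional fit versus DMSO.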

Read-out in assay [8]: DNA damage-inducible transcript 3 (DDIT3), DDIT3 (gene 1649)
The assay can be described thus: LTEA_HepaRG_DDIT3: Life Technologies and Expression Analysis (LTEA) Assay for DNA damage-inducible transcript 3 (DDIT3) using HepaRG (AID 2283488). Summed up:
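Eight-point concentration-response (100 uM highest, half-log dilutions) in HepaRG, 48 h, duplicate wells. Endpoint: qRT-PCR mRNA, normalized (ACTB, GAPDH, POLR2A), bidirectional fitting with DMSO as baseline.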

Read-out in assay [9]: Pro-epidermal growth factor (Homo sapiens) (UniProt P01133)
Briefly: LTEA_HepaRG_EGF: Life Technologies and Expression Analysis (LTEA) Assay for Epidermal growth factor (EGF) using HepaRG (AID 2283489). Put shortly:
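EGF expression changes in human HepaRG cells are scored by bidirectional fitting relative to 0.5% DMSO controls. Chemicals are tested at eight half-log concentrations up to 100 uM for 48 h in serum-free induction medium.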

Read-out in assay [10]: Early growth response protein 1 (EGR1) transcription factor, EGR1 (gene 1958)
Briefly: LTEA_HepaRG_EGR1: Life Technologies and Expression Analysis (LTEA) Assay for Early growth response protein 1 (EGR1) transcription factor using HepaRG (AID 2283490). Put shortly:
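EGR1 transcript levels quantified by qRT-PCR (Fluidigm arrays) against three housekeeping genes after 48 h chemical exposure of HepaRG cells. Eight-point half-log series topping at 100 uM, 0.5% DMSO vehicle, analyzed for gain or loss.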

Read-out in assay [11]: Ezrin (EZR), EZR (gene 7430)
Briefly: LTEA_HepaRG_EZR: Life Technologies and Expression Analysis (LTEA) Assay for Ezrin (EZR) using HepaRG (AID 2283491). Summed up: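 Differentiated human HepaRG cells, 48 h after plating, were exposed in serum-free induction medium for 48 hours to eight half-log concentrations up to 100 uM in 0.5% DMSO. EZR mRNA was measured by TaqMan qRT-PCR, normalized to ACTB, GAPDH and POLR2A, and fitted bidirectionally against DMSO.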

Read-out in assay [12]: Cytochrome P450 3A7 (Homo sapiens) (UniProt P24462)
Briefly: LTEA_HepaRG_CYP3A7: Life Technologies and Expression Analysis (LTEA) Assay for CYP3A7 using HepaRG (AID 2283492). Summed up:
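Cells were thawed, plated, cultured 48 h, then treated for a further 48 h with chemicals (eight-point half-log series from 100 uM, 0.5% DMSO). RNA was isolated and CYP3A7 expression quantified by qRT-PCR normalised to ACTB, GAPDH and POLR2A.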

Read-out in assay [13]: CYP3A5 (gene 1577)
The assay can be described thus: LTEA_HepaRG_CYP3A5: Life Technologies and Expression Analysis (LTEA) Assay for CYP3A5 using HepaRG (AID 2283493). Summed up: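 Readout was CYP3A5 mRNA by qRT-PCR. HepaRG cultures were exposed for 48 h in serum-free induction medium to chemicals at up to 100 uM, and responses were fitted in both directions relative to DMSO vehicle.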

Read-out in assay [14]: Cytochrome P450 4A22 (Homo sapiens) (UniProt Q5TCH4)
Briefly: LTEA_HepaRG_CYP4A22: Life Technologies and Expression Analysis (LTEA) Assay for Cytochrome P450 4A22 (CYP4A22) using HepaRG (AID 2283495). Put shortly: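 Cryopreserved HepaRG cells, plated and cultured 48 h, then switched to serum-free induction medium and treated 48 h (duplicates, up to 100 uM, half-log steps, 0.5% DMSO). Expression change of CYP4A22 was fitted bidirectionally against vehicle.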

Read-out in assay [15]: Cytochrome P450 7A1 (Homo sapiens) (UniProt P22680)
The assay can be described thus: LTEA_HepaRG_CYP7A1: Life Technologies and Expression Analysis (LTEA) Assay for Cytochrome P450 7A1 (CYP7A1) using HepaRG (AID 2283496). Put shortly:
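Using 0.5% DMSO as vehicle and baseline, chemicals were tested in duplicate over an 8-point range from 100 uM on HepaRG cells for 48 h; qRT-PCR signals were normalised to ACTB, GAPDH and POLR2A.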

Read-out in assay [16]: Glutathione S-Transferase (GSTA2), GSTA2 (gene 2939)
Briefly: LTEA_HepaRG_GSTA2: Life Technologies and Expression Analysis (LTEA) Assay for Glutathione S-Transferase (GSTA2) using HepaRG (AID 2283497). Summed up: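 GSTA2 transcript levels came from Fluidigm TaqMan qRT-PCR normalized to three housekeeping genes, fitted in both directions against DMSO. HepaRG cultures received chemicals for 48 h in serum-free induction medium (0.5% DMSO), 8 half-log concentrations up to 100 uM, duplicate.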

Read-out in assay [17]: Glutamate-cysteine ligase catalytic (GCLC), GCLC (gene 2729)
The assay can be described thus: LTEA_HepaRG_GCLC: Life Technologies and Expression Analysis (LTEA) Assay for Glutamate-cysteine ligase catalytic (GCLC) using HepaRG (AID 2283498). Put shortly: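 Expression by TaqMan qRT-PCR, normalized to three housekeeping genes (ACTB, GAPDH, POLR2A), with up- or down-regulation fitted against DMSO. HepaRG cells dosed in duplicate for 48 h with 8 half-log concentrations up to 100 uM, vehicle 0.5% DMSO.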

Read-out in assay [18]: growth arrest and DNA damage 45 (GADD45G), GADD45G (gene 10912)
The assay can be described thus: LTEA_HepaRG_GADD45G: Life Technologies and Expression Analysis (LTEA) Assay for growth arrest and DNA damage 45 (GADD45G) using HepaRG (AID 2283499). Summed up: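 Human hepatic HepaRG line treated 48 h with chemicals (eight concentrations, half-log steps from 100 uM); transcript induction or repression of GADD45G scored by qRT-PCR versus DMSO vehicle.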

Read-out in assay [19]: Glutamate-cysteine ligase regulatory (GCLM), GCLM (gene 2730)
The assay can be described thus: LTEA_HepaRG_GCLM: Life Technologies and Expression Analysis (LTEA) Assay for Glutamate-cysteine ligase regulatory (GCLM) using HepaRG (AID 2283500). Summed up:
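In this multiplexed HepaRG gene-expression assay, GCLM mRNA change after 48 h treatment (8 concentrations, max 100 uM) was scored against DMSO by bidirectional curve fitting.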

Read-out in assay [20]: Fatty Acid-Binding Protein 1 (FABP1), FABP1 (gene 2168)
The assay can be described thus: LTEA_HepaRG_FABP1: Life Technologies and Expression Analysis (LTEA) Assay for Fatty Acid-Binding Protein 1 (FABP1) using HepaRG (AID 2283494). Summed up:
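FABP1 expression by TaqMan qRT-PCR, normalised to three housekeeping genes, in HepaRG cells after 48 h chemical treatment. Eight-point half-log series topping at 100 uM in 0.5% DMSO, duplicates; gain or loss fitted relative to vehicle.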

Molecules are shown by their SMILES. Activity calls are given as the source filed them. How the source made its calls: active means hit-call score of the fitted dose curve at least 0.9, where 1 is the maximum; inactive means score below 0.9.

Chain of Cytochrome P450 2C19 (Homo sapiens) (P33261 whole entry, looked up): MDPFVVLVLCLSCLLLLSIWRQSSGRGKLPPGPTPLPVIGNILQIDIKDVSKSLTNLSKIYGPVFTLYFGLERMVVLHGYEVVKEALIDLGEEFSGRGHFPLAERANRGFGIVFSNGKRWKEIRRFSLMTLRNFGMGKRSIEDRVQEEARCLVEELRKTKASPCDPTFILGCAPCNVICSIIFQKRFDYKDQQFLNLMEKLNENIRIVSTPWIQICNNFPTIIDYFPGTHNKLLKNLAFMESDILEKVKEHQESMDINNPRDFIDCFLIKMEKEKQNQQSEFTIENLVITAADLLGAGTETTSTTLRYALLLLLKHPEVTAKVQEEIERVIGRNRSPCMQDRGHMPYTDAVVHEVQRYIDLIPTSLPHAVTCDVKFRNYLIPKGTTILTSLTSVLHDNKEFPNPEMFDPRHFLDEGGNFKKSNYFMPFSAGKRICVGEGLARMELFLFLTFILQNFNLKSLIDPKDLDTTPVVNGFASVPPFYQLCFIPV
Chain of Cytochrome P450 3A7 (Homo sapiens) (P24462 whole entry, looked up): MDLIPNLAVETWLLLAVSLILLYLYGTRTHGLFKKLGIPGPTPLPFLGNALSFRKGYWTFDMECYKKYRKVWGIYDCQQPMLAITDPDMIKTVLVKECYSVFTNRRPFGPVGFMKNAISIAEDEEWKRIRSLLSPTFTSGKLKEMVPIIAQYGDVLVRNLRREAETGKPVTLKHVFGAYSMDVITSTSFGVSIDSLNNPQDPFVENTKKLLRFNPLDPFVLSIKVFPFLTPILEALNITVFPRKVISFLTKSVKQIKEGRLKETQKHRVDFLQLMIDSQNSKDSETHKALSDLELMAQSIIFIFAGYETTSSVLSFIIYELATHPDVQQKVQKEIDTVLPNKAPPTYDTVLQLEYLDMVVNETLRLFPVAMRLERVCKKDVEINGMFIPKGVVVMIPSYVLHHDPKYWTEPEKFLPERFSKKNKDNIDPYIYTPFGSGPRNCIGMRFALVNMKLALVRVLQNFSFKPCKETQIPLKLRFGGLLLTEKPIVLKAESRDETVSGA
Chain of Cytochrome P450 3A4 (Homo sapiens) (P08684 whole entry, looked up): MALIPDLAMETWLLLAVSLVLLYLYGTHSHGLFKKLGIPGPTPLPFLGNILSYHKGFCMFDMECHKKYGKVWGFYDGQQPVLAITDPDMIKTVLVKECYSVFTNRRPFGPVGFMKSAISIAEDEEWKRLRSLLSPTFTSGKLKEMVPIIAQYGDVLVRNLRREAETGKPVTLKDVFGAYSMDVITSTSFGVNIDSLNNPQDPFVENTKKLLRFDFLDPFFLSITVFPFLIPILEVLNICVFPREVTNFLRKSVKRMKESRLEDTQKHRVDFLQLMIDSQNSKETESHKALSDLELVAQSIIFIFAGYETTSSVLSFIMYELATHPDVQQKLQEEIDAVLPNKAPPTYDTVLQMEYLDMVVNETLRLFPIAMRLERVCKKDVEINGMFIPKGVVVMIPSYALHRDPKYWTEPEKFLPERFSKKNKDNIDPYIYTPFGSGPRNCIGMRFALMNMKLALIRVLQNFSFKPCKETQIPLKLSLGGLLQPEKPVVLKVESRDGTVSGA

Turning to `COP(=S)(OC)SCN1C(=O)c2ccccc2C1=O`, the AC50 in assay [1] was 50 µM (active). The molecule was classed as inactive in [2], in assay [3], in assay [4], in assay [5], in assay [6] and in assay [7]. Besides, the molecule was classed as inactive in assay [8], in assay [9], in assay [10], in assay [11], in assay [12] and in assay [13]. The molecule was called inactive in [14], in assay [15], in [16], in [17], in assay [18] and in assay [19].

On to `Cc1ccc(N=C=O)cc1N=C=O`, for which the molecule was called inactive in [1], in assay [2], in assay [3], in assay [7], in assay [9] and in assay [11]. Further, the result in assay [12], in assay [13] and in [19] was inactive. Also, the AC50 in assay [4] was 50 µM (active); in assay [5], 31.1 µM (active); in assay [6], 20.8 µM (active); in [8], 13.3 µM (active); in assay [10] it was 50 µM (active); in [20] it was 23 µM (active). For the same molecule, the concentration at half-maximal activity (AC50) in assay [14] is 50 µM (active); in assay [15], 31.7 µM (active); in [16], 50 µM (active); in assay [17] it was 30.3 µM (active); in [18], 50 µM (active).

Take `Nc1ccc([N+](=O)[O-])cc1`: the call in assay [1], in assay [2], in [3], in assay [4], in assay [5] and in [6] was inactive. The call in assay [7], in assay [8], in [9], in assay [10], in [11] and in [12] was inactive. Further, the outcome in [20], in assay [14], in assay [15], in [16], in assay [17] and in assay [18] was inactive.
